From PubChem
Sfp inh – blocks B. subtilis Sfp PPTase activity | Q9F4F7 | Biochemical Sfp PPTase activity, qHTS | Potency, µM, for the others: largest response in the series, negative = inhibition, actives largely listed as inhibitors | actives 3.5% (n = 310,000) | AID 1490;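 further: the enzyme is Sfp with the accession as filed and its product quenches rhodamine fluorescence; 0% = enzyme reaction without inhibitor and -100% = no enzyme wells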
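Step 1, compound plus 15 nM Sfp-PPTase, 15 min, room temperature. Step 2, add rhodamine-CoA (5 uM) and BHQ-2-YbbR (12.5 uM). Step 3, read 525/598 nm fluorescence at 0 and 30 min.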
HP1b binding inh – inhibitors of HP1-beta chromodomain binding to methylated histone tails. P83916. AlphaScreen HP1-beta / biotin-H3K9me3 peptide binding. Potency, µM (titrated, usually from 114 µM), for inactives: at the highest dose activity change, negative = inhibition, usual class: inhibitors. actives 0.56% (n = 390,000). AID 540317; further: nearly all actives have a fitted effect of over 70% in size
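AlphaScreen: HP1-beta (50 nM) preformed 30 min with biotin-H3(1-18)K9me3 peptide (50 nM) in PBS pH 7.4, 0.01% Tween-20. Compound added for 30 min at RT, then streptavidin donor/nickel chelate acceptor beads (10 ug/mL) for 30 min.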
G9a block – blocks human histone lysine methyltransferase G9a; Q96KQ7; G9a H3K9 monomethylation, AlphaScreen, 2 h; Potency, µM (doses to about 102 µM), for inactives: at the top dose activity, negative = inhibition, most hits filed as inhibitors; actives 8.8% (n = 350,000); further: on the % scale 0 is the no-effect control and ±100 the full control effect; nearly all actives have a fitted effect of over 75% in size
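AlphaScreen detection with an anti-monomethyl H3K9 antibody quantified product after a 2 h room-temperature reaction containing 500 nM biotinylated H3K9 peptide, 20 µM SAM and 20 nM enzyme, which had been preincubated 15 min with compound.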
L3MBTL1 block – L3MBTL1 (human) inhibition. Q9Y468. AlphaScreen L3MBTL1–H3K9me1 peptide binding. Potency, µM (doses to about 57.1 µM), for inactives: at the highest dose activity, negative = inhibition, actives largely listed as inhibitors. actives 0.66% (n = 230,000). AID 485360; further: on the % scale 0 is the no-effect control and ±100 the full control effect; nearly all actives have a fitted effect of over 60% in size
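L3MBTL1 (50 nM) pre-complexed 30 min with biotinylated H3(1-15)K9me1 peptide (75 nM), then compounds added for 30 min at room temperature; AlphaScreen streptavidin donor/nickel chelate acceptor beads (10 ug/mL final) read after 30 min dark incubation.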
BAZ2B inh – BAZ2B (human) inhibition; Q9UIF8; AlphaScreen BAZ2B-H3K14Ac peptide displacement; Potency, µM (top dose mostly 114 µM), for the others: at the highest dose activity change, negative = inhibition, most hits filed as inhibitors; actives 4.4% (n = 360,000); AID 504333; further: on the % scale 0 is the no-effect control and ±100 the full control effect; nearly all actives have a fitted effect of over 60% in size
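AlphaScreen displacement of biotin-H3(5-23)K14Ac peptide (50 nM final) from BAZ2B (50 nM final) in PBS pH 7.4, 0.01% Tween-20; complex preformed 30 min RT, then compounds (top 110 uM) 30 min RT, beads 20 min dark.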
JMJD2A Tudor – JMJD2A Tudor domain (human) inhibition; O75164; AlphaScreen JMJD2A-Tudor / H3K4me3 peptide binding; Potency, µM (doses to about 114 µM), for inactives: at the top dose activity change, negative = inhibition, hits mostly inhibitors; actives 4.4% (n = 390,000); AID 504339; further: on the % scale 0 is the no-effect control and ±100 the full control effect; nearly all actives have a fitted effect of over 50% in size
* hit, by the source's call; ? = inconclusive; · = no result given; ! = a repeat was not active; [ ] = another dose, or the depositor's remark. Most compounds without a hit are left out; they make up all but 12% or so of the library. The call rests on the fitted dose curve; in most records, active means well fitted curve in the direction sought with a large enough effect; inconclusive means small, poorly fitted or top-dose-only effect, or another doubt; inactive means no such curve, though single readings can be large; an effect the other way counts as inactive or inconclusive. Potency means the concentration at half of the fitted maximal effect.

SMILES	Sfp inh	HP1b binding inh	G9a block	L3MBTL1 block	BAZ2B inh	JMJD2A Tudor
CCN1CCCC1CNc1ncnc2c1[nH]c1ccc(Cl)cc12 (stereo unspecified)	-17%	15%	50µM*	-6%	-1%	-20%
O=C(NCc1ccco1)c1cc([N+](=O)[O-])ccc1N1CCOCC1	5%	35%	10µM*	-1%	79µM*	6%
O=C(CC(Nc1ccc(F)cc1)C(=O)OCC(=O)c1cccs1)c1ccccc1 (stereo unspecified)	35µM*	9%	?	-2%	-11%	-30%
COc1ccc(-c2cc(-c3ccc(O)cc3)nc(N)c2C#N)cc1OC	?	72%	2%	4%	-34%	13%
CN(Cc1ccco1)c1cc(-c2ccoc2)ncn1	32µM*	·	-24%[0.501 µM]	·	·	·
CCc1ccccc1NC(=O)Cn1c(=O)n(-c2ccc(C)cc2)c(=O)c2c1c1cc(C)ccc1n2C	·	15%	-6%[59 µM]	·	-1%	-6%
CC(=O)c1cccc(S(=O)(=O)NC(C)C2CC3CCC2C3)c1 (stereo unspecified)	-4%	12%	50µM*	·	-5%	-22%
O=C(CSc1nnc(-c2cccs2)n1-c1ccccc1)NCc1ccc2c(c1)OCO2	-1%	29%	-23%[12.7 µM]	·	-8%	-29%
CCOCCCNCC(=O)Nc1cc(S(=O)(=O)N2CCOCC2)ccc1N1CCOCC1	·	31%	·	10%	·	-12%
Cc1onc(-c2ccccc2Cl)c1C(=O)NC1C(=O)N2C1SC(C)(C)C2C(=O)O (stereo unspecified)	-1%	·	-3%[2.33 µM]	·	·	·
COc1cc2c(cc1OC)C(CC(=O)O)N(C(=O)Nc1cc(OC)c(OC)c(OC)c1)CC2 (stereo unspecified)	·	19%	-1%[12.7 µM]	·	-12%	-11%
O=C(Cc1ccc(S(=O)(=O)N2CCCCC2)s1)Nc1ccc(F)c(F)c1	11%	34%	29%[59 µM]	-4%	9%	-5%
CCc1cc(C(=O)N2CCOCC2)c(NC2=NS(=O)(=O)c3ccccc32)s1	-26%	40%	89µM*	6%	-37%	-4%
Cc1cc(C)c2c(NC(N)=S)n[nH]c2n1	-19%	-1%	25µM*	·	0%	32µM*
CCS(=O)(=O)c1ccc(N=Nc2ccc(O)c3ncccc23)c(OC)c1	-6%	50µM*	7.1µM*	·	5.6µM*	20µM*
COC(=O)c1ccc(CN2CCc3ccccc32)cc1	4%	-19%	·	-3%	?	40µM*
Cc1ccc(OCC(=O)N2CCC(C)CC2)c([N+](=O)[O-])n1	·	34%	?	0%	-2%	-1%
NC(=O)CC(NC(=O)c1ccccc1)c1ccc(N2CCCCCCC2)c([N+](=O)[O-])c1 (stereo unspecified)	3%	9%	45µM*	-7%	?	-35%
CNc1nc(-c2c[nH]c3ccccc23)cs1	56µM*	?	35µM*	·	35µM*	18µM*
COc1ccc(Cl)cc1CNCCSc1nnnn1C	·	71%	18%[59 µM]	·	-1%	5%
COc1ccc(OC)c(C2=Nn3c(nnc3-c3ccco3)SC2)c1	50µM*	5%	?	2%	15%	-22%
O=c1c(S(=O)(=O)c2ccccc2)cn(Cc2cccc(F)c2)c2cc(N3CCOCC3)c(F)cc12	·	21%	-2%[59 µM]	·	-10%	-12%
O=C(Cn1cncn1)N/N=C/c1ccncc1	5%	27%	22%	-6%	-9%	-13%
c1ccc(C2=Nc3ccccc3NC(c3ccccc3)C2)cc1 (stereo unspecified)	-28%	21%	35µM*	7%	10%	0%
COCCn1c(NC(=S)NC(=O)C23CC4CC(CC(C4)C2)C3)cc(=O)[nH]c1=O	-8%	24%	7%[59 µM]	·	-14%	-5%[11.4 µM]
SMILES	Sfp inh	HP1b binding inh	G9a block	L3MBTL1 block	BAZ2B inh	JMJD2A Tudor
O=C(O)COn1c(-c2ccccc2)nc2ccc([N+](=O)[O-])cc21	25%	11%	45µM*	?	50µM*	?
O=C(NCCN1CCOCC1)c1cc(S(=O)(=O)Nc2ccccc2F)c(Cl)cc1Cl	13%	32%	50µM*	·	-34%	-7%[11.4 µM]
CC(C)(C)c1ccc(OCC(=O)OCCNC(=O)c2cccnc2)cc1	7%	36%	50µM*	8%	5%	-23%
C#CCOCCOCCOCCNc1nc(N2CCN(C(=O)C(Cc3ccc(O)cc3)n3cc(C(N)CC(C)C)nn3)CC2)nc(N2CCN(C(=O)C(Cc3cc4ccccc4[nH]3)n3cc(C(N)Cc4ccc(O)cc4)nn3)CC2)n1 (stereo unspecified)	-13%	·	-1%[12.7 µM]	?	35µM*	·
O=C(NCc1ccco1)c1cnn2c1NC(c1ccccc1)CC2C(F)(F)F (stereo unspecified)	-14%	9%	6%[12.7 µM]	0%	12%	?
Cc1cccc(NC(=O)CN(C)C(=O)c2ccc(N3CCCCCC3)c([N+](=O)[O-])c2)c1C	·	-12%[57 µM]	·	-10%	·	?
N#Cc1ccccc1Cn1c(=O)n(-c2ccc(F)c(Cl)c2)c(=O)c2sccc21	·	46%	-38%[59 µM]	·	3%	-4%
Cc1csc(SCC(=O)NC2CCC(C)CC2)n1 (stereo unspecified)	·	21%	8%[59 µM]	7%	-3%	-1%
Cn1c(SCc2ccc(F)cc2)nnc1-c1ccccn1	6%	30%	-5%	-6%	50µM*	?
O=C(c1nc2ccccn2c1CNCCCn1cccn1)N1CCCC1	19%	24%	6%	1%	4%	-10%
COc1ccc(NC(=O)c2cc(-c3ccco3)on2)c(OC)c1	12%	21%	-3%[12.7 µM]	·	12%	-5%
COc1ccccc1-c1cncnc1-n1ccnc1	-19%	·	·	·	·	·
CSc1nc(Nc2ccc(C)cc2C)cc(-c2ccccc2)n1	·	119%	24%[59 µM]	·	33%	20%
COc1cc(OC)c2c(=O)cc(-c3ccccc3)oc2c1	10%	38%	-37%[59 µM]	-2%	-16%	-14%
O=S(=O)(Oc1ccc(Cl)cc1)c1ccccc1	3%	·	·	·	·	·
CCN(CCn1cccn1)C(=O)C1CCC(=O)N(CC2CCCCC2)C1 (stereo unspecified)	10%	12%	17%	·	-28%	?
CCCc1nn2c(=O)cc(COC(=O)c3cccs3)nc2s1	·	-2%	20%[59 µM]	·	-28%	-12%
